Twelve compounds from the supplement of paper PMC8699584 can be followed below.

Test [1] relates to Molm13. The test can be described thus: cell viability relative to DMSO control (bortezomib = 0%); higher = less growth inhibition. The settings on record: 10 nM; 72 h. In outline:
(§1)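 Using 384-well plates, a set of 679 approved and investigational compounds was tested once at 10 nM against acute myeloid leukemia cells (1000 cells per well in 50 µL) over 72 h, with the whole screen done in duplicate. Viability readout relied on CellTiter-Glo luminescence measured on an EnVision reader. For each plate, linear regression mapped values between positive-control-treated cells at 0% and DMSO-treated cells at 100%.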

For test [2], the system named is Mv4-11. The test is described as above. The note with it: 10 nM; 72 h. In outline: as §1

Each structure is given as a SMILES string. ± gives the standard deviation of the averaged measurements.

For `CC(C)(C)n1nc(-c2cccc3ccccc23)c2c(N)ncnc21`, the cell viability in test [1] worked out at 95.9 ± 9.6%; in test [2], 110 ± 10%.

For `O=C1NC(=O)[C@@H](c2cn3c4c(cccc24)CCC3)[C@@H]1c1c[nH]c2ccccc12` [Tivantinib (ARQ 197)], the cell viability in test [1] is 105 ± 3.9%; in test [2] it was 115 ± 11%.

For `COc1cc2nccc(Oc3ccc(NC(=O)Nc4cc(C)on4)c(Cl)c3)c2cc1OC` [Tivozanib (AV-951)], the results for the cell viability in test [1] and in test [2] were 96.3 ± 6.1% and 96.1 ± 11%, respectively.

Regarding `CN(C)CCN(C)C(=O)c1ccc(NC(=O)Nc2ccc(-c3nc(N4CCOCC4)c4ccn(CC(F)(F)F)c4n3)cc2)cc1`, the cell viability in test [1] was 87.9 ± 21%; in test [2] it was 105 ± 3.9%.

For the compound `COc1ccc(-c2oc3c(CC=C(C)C)c(O)cc(O)c3c(=O)c2O)cc1` [Icaritin], the cell viability in test [1] came out at 117 ± 8.4%; in test [2], 118 ± 1.5%.

Regarding `CCOC(=O)c1c2c3c(cccc3[nH]c1=O)C(=O)c1ccccc1-2`, the cell viability amounted to 124 ± 7.7% in test [1] and 103 ± 19% in test [2].

`S=C(NCc1ccc2c(c1)OCO2)N1CCN(c2ncnc3c2oc2ccccc23)CC1` [Amuvatinib(MP470)]: the cell viability was determined as 101 ± 10% in test [1] and 103 ± 15% in test [2].

As for `CC(C)c1[nH]nc(Cl)c1-c1ccnc(Nc2ccc(N3CCC(N(C)C)CC3)cn2)n1`, the cell viability in test [1] came out at 115 ± 1.8%; in test [2], 112 ± 9.6%.

For `CNS(=O)(=O)c1ccccc1Nc1nc(Nc2ccc(N3CCN(C)CC3)cc2OC)ncc1Cl` [ALK inhibitor 2], the cell viability in test [1] was 98.9 ± 20%; in test [2], 104 ± 16%.

For `COc1cc2ncnc(Nc3ccc(F)c(Cl)c3)c2cc1OCCCN1CCOCC1` [Gefitinib (ZD1839)], the cell viability worked out at 110 ± 23% in test [1] and 116 ± 1.7% in test [2].

`CCS(=O)(=O)c1cccc(-c2cc(C(=O)NC3CCN(C)CC3)c(C)c3[nH]c4ncc(C)cc4c23)c1`: the cell viability was 75.1 ± 5.3% in test [1] and 90.6 ± 3.5% in test [2].

As for `Oc1ccc(Nc2nc(-c3ccc(Cl)cc3)cs2)cc1`, the results for the cell viability in test [1] and in test [2] were 99.73 ± 0.67% and 105.24 ± 0.067%, respectively.
